TRHR ag – TRH receptor (human) agonism. P34981. TRHR cells, calcium flux fluo-8, FDSS agonist mode. activation, % at 2 µM. 360,000 compounds, 0.18% hits. AID 493084; note: 0% is about no effect
Target sequence (P34981 whole entry, looked up): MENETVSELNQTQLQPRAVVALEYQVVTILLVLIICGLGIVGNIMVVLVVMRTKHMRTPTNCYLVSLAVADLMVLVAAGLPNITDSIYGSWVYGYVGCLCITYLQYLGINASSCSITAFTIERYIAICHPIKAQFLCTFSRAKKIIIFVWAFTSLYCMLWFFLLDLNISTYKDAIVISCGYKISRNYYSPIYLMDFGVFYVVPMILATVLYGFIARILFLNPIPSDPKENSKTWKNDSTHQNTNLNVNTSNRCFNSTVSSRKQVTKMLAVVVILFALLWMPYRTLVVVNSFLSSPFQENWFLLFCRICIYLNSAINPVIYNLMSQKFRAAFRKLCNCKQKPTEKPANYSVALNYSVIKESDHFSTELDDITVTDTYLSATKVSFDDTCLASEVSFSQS
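TRHR-expressing cells, plated overnight in medium with 10% serum, were loaded with fluo-8 calcium dye at room temperature. After a 10 s baseline, library compound was pin-added and calcium release was recorded kinetically (ex 480/em 530) as agonist response.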
D1 antag – blocks dopamine activation of the human D1 receptor; activity change, negative = inhibition, % at 10 µM; HEK293 TREx D1 cells, calcium flux, dopamine EC80; stronger effect = lower value; 360,000 compounds, 3.2% hits; AID 504652; in the data active = activity change below about -30%; note: % is set by controls: 0 for no effect and ±100 for the full control effect
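Tetracycline-induced HEK293 Trex D1 cells, force-coupled to calcium, dye-loaded; compounds added and read 180 s, then EC80 dopamine added and calcium flux tracked kinetically another 180 s.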
TRHR PAM – TRH receptor (human) allosteric enhancement; 360,000 compounds, 0.66% hits; P34981; TRHR cells, fluo-8 calcium fluorescence, EC20 TRH enhancement; AID 493056; enhancement, % at 2 µM; in the data active = enhancement above about 30%; note: 0% is about no effect
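Enhancer read-out: after compound pinning and an initial kinetic agonist-mode read, an EC20 of TRH (10 nM final) was injected and fluo-8 calcium signal (Ex 480/Em 530) followed at 1 s/cycle for 100 cycles in TRHR-expressing cells.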
D1 agonist – agonists of human D1 dopamine receptor. AID 504660. 360,000 compounds, 1% hits. P21728. HEK293 T-REx D1 cells, calcium flux, agonist mode. activation, % at 2 µM; note: 0% is about no effect
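Inducible HEK293 T-REx D1 cells, force-coupled to calcium signalling, were plated at 4000 cells/well with tetracycline and held overnight at 30 C. After no-wash calcium dye loading, compound-evoked calcium rise over 180 s flagged agonists.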
D1 potentiator – potentiators of human D1 dopamine receptor. HEK293 TREx D1 cells, calcium flux, dopamine EC20 potentiation. potentiation, % at 10 µM. AID 504651. 360,000 compounds, 0.036% hits; in the data active = potentiation above about 30%; note: 0% is about no effect
Numbers without * were called inactive; . = no result shown. Only some compounds are listed: those with a hit (about 4.6% of all), similar ones and a draw of the others. Cut-off read from the data, not from the text of the source, unless noted: active = activation above about 30%; inactive = the rest.

SMILES | TRHR ag | D1 antag | TRHR PAM | D1 agonist | D1 potentiator
CSc1ccccc1NC(=O)c1ccccc1 | 0 | -32* | 7 | 0 | -7
Cc1cccc(NC(=O)CSc2nnc(-c3cc(C)n(-c4ccccc4)c3C)o2)c1C | 0 | -22 | -1 | 0 | -8
CCCCN(C)CCNC(=O)C1CCCN(S(=O)(=O)c2ccc3c(c2)oc(=O)n3C)C1 (configuration not stated) | 0 | 3 | 0 | -1 | -2
COC(=O)c1ccc(C)c(N(CCO)CCO)c1 | 0 | -43* | 2 | 1 | -7
COc1cc2cc(C(=O)N3CCc4ccccc4C3)[nH]c2cc1OC | -1 | -33* | 1 | -1 | -7
NC(=O)Cn1c(=O)n(CCCCCC(=O)NCc2ccccc2)c(=O)c2sccc21 | 1 | -39* | -3 | 1 | -2
Cn1c(=O)n(C)c2cc(N3CCOCC3)c(NC(=O)c3c(F)cccc3F)cc21 | -1 | 17 | -10 | 0 | 0
CC(=O)c1ccc(C(=O)Nc2nnc(-c3ccc(Cl)cc3)o2)cc1 | -1 | -32* | 2 | 0 | -9
CCOC(=O)c1c(NC(C)=O)c2c3c(sc2n1Cc1nc(-c2ccccc2C)oc1C)CCCC3 | 1 | -22 | 9 | 0 | -1
CCC(Sc1nncn2c1cc1occc12)C(=O)Nc1ccc(C)c(Cl)c1 (configuration not stated) | 1 | 11 | -5 | 1 | 5
O=C(Nc1ccccc1)Nc1ccc2nnsc2c1 | 3 | -19 | -7 | 33* | -2
COc1ccc(NC(=O)c2cc(S(=O)(=O)NCCC3=CCCCC3)ccc2F)cc1 | 0 | 5 | -1 | 1 | -2
O=C(NCc1ccccc1Cl)c1nnc(CS(=O)(=O)c2ccccc2)o1 | 0 | -3 | 31* | 9 | -10
COc1cccc(CNc2nccn(-c3cc(C)cc(C)c3)c2=O)c1 | 0 | 0 | -5 | 3 | -5
Cc1ccc2oc(=O)c3cc(C(=O)Nc4ccccc4C(N)=O)sc3c2c1 | 0 | 1 | 22 | 1 | -1
CCCC(C(=O)NC1CCCC1)N(Cc1cccs1)C(=O)c1snc(C(N)=O)c1N (configuration not stated) | 0 | -36* | 7 | 2 | -5
COc1ccc(-c2nn(-c3ccccc3)cc2C(=O)NCCCn2ccnc2)cc1 | 0 | -38* | -5 | 1 | -5
COc1ccccc1CNC(=O)c1cc2c(-c3ccc(Cl)cc3)nn(C)c2s1 | 0 | 12 | 24 | -2 | 3
COc1cc2c(cc1OC)C1O[C@](c3ccsc3)(C2)OC2=C1C(=O)OC1(CCCCC1)C2 | 0 | 8 | -10 | 2 | -2
C=CCn1c(SCCC)nc(O)cc1=O | 26 | -26 | -12 | 128* | -5
O=C(COc1ccc(F)cc1)Nc1ccc(S(=O)(=O)N(Cc2ccccc2)c2ccccc2)cc1 | -1 | -4 | -1 | 27 | 0
COc1ccc(NC(=O)C(=O)c2cc(C)n(-c3ccc(C)cc3)c2C)cc1Cl | 0 | -53* | -2 | 4 | -2
Cc1cccc(NC(=O)Cn2c(=O)n(CCCCCC(=O)NCc3ccccc3)c(=O)c3sccc32)c1 | -1 | -9 | -4 | 3 | -1
O=C(Cc1ccc([N+](=O)[O-])cc1)N1CCN(c2ccc([N+](=O)[O-])cc2)CC1 | 0 | 7 | -7 | 3 | -8
COc1ccccc1CNS(=O)(=O)c1ccc2c(c1)N(C(C)=O)CCO2 | 0 | -5 | 8 | -1 | 2
SMILES | TRHR ag | D1 antag | TRHR PAM | D1 agonist | D1 potentiator
Cc1cc2nc(CCl)cc(=O)n2[nH]1 | 0 | 5 | -1 | 2 | -3
COc1ccc2[nH]c(=O)c(CN(Cc3nnnn3Cc3ccccc3)CC3CCCO3)cc2c1 (configuration not stated) | -1 | -4 | -6 | 0 | -5
CC(C)n1cc(CN2CCCC(C(=O)Nc3cccc(-c4cc5ccccc5[nH]4)c3)C2)cn1 (configuration not stated) | 1 | -31* | 0 | 30* | -15
COc1ccc(C(=O)NC2CC2)cc1OC1CCN(Cc2ccccc2F)CC1 | -1 | -53* | -1 | 2 | -4
CC1CC(C)(C)Nc2ccc(N=O)cc21 (configuration not stated) | -1 | -45* | 11 | 2 | -4
Cc1cccc(N2CCN(C(=O)NC3CCCCC3)CC2)c1C | 5 | -41* | 6 | 33* | 0
CC12CCC(=O)N1C(C(=O)N1CCN(c3cccc(Cl)c3)CC1)CS2 (configuration not stated) | 0 | -61* | -16 | 9 | .
COc1ccc(CN2C(=O)CC(Cc3cc(C)cc(C)c3)C2=O)cc1OC (configuration not stated) | -1 | -43* | 3 | 2 | -9
Fc1cccc(Nc2c3c(nc4ccccc24)CCC3)c1 | 0 | -53* | -4 | 6 | -12
Nc1cc2c(cc1C(=O)c1ccccc1)OCCO2 | 0 | 11 | 2 | 0 | 8
CN(CCOc1ccccc1)S(=O)(=O)c1ccc2oc3ccccc3c2c1 | -1 | -43* | 3 | 40* | 7
COc1cccc(N2CC(NS(=O)(=O)c3ccc4ccccc4c3)CC2=O)c1 (configuration not stated) | 0 | -21 | 0 | 31* | -3
CC(=O)Nc1cc2ccccc2oc1=O | 0 | 15 | -6 | -1 | 1
CC1=NN(c2cccc(F)c2)C(=O)/C1=C/c1ccc(N(C)C)cc1 | 0 | -85* | -27 | -1 | -14
CCOC(=O)c1c(NC(=O)C2COc3ccccc3O2)sc2c1CCN(Cc1ccccc1)C2 (configuration not stated) | 5 | -12 | -1 | 7 | -7
Cc1ccc2cc(CN(CC3CCCO3)C(=S)NCc3ccco3)c(=O)[nH]c2c1C (configuration not stated) | 1 | 2 | 34* | 3 | -12
Cc1cccc(OCc2ccc(-c3nc(C#N)c(NCc4cccnc4)o3)o2)c1 | -1 | -12 | -2 | 5 | -1
COCCNC(=O)c1cc2sccc2n1C | 0 | -8 | 5 | 1 | -7
CCc1cc(C(=O)OC)c(NC(=O)CN2CCN(C(=O)c3ccco3)CC2)s1 | -2 | -47* | -6 | 116* | 3
CCN1C(=O)/C(=C/c2ccc(N3CCCC3)cc2)NC1=S | 111* | -52* | 18 | 242* | 10
CCS(=O)(=O)N1CCc2cc(C(=O)Nc3ccc(Br)cc3F)ccc21 | 0 | -3 | 9 | -3 | -2
Cc1c(Cl)cccc1NC(=O)CSc1sc2c(O)cc(=O)[nH]c2c1C#N | 1 | -7 | -3 | 0 | 0
Cc1ccc2cc(COC(=O)c3cccc([N+](=O)[O-])c3)c(=O)[nH]c2c1 | 0 | -34* | -9 | 1 | -7

Assay outcomes deposited in PubChem BioAssay by National Center for Advancing Translational Sciences (NCATS).
